Bioassay records as filed in PubChem BioAssay.
Most compounds without a hit are left out; they make up all but 1.1% or so of the library.
NCOA3 inh: inhibits human SRC3 coactivator. Q9Y6Q9. HEK293 GAL4-SRC3 luciferase reporter, luminescence. inhibition, % at 3.6 µM. hit rate 0.17% among 360,000;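 active = inhibition above a per-campaign cutoff, the mean of all compounds plus 3 SD, cut at about 60% in these data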;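 also: higher means less SRC3-driven luciferase light from the GAL4 reporter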
NR2F2 inh: NR2F2 (human) inhibition, primary screen. P24468. HEK293T NGFI-A luciferase reporter, luminescence. inhibition, % at 8.6 µM. hit rate 0.7% among 370,000. AID 686940;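 active = inhibition above a per-plate cutoff, mean inhibition of test wells between control levels plus 3 SD, cut at about 38% in these data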;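 also: cells cotransfected with COUP-TFII expression vector driving the NGFI-A reporter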
Target sequence (P24468 whole entry, looked up): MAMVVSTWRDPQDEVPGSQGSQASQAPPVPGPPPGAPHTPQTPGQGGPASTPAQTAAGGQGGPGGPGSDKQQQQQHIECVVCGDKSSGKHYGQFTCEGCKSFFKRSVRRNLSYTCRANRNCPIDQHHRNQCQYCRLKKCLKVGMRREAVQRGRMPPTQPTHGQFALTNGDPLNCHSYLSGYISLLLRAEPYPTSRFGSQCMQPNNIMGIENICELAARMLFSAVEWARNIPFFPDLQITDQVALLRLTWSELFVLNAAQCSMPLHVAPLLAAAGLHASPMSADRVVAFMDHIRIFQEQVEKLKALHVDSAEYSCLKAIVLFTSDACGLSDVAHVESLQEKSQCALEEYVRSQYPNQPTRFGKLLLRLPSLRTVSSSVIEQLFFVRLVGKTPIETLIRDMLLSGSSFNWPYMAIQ
LRH-1 inv ag: suppresses constitutive activity of human LRH-1; O00482; HEK293T StAR-luciferase reporter, LRH-1 transfected, 24 h; inhibition, % at 3.6 µM; hit rate 0.13% among 360,000; AID 602396;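 active = inhibition above the mean inhibition of all tested compounds plus 3 SD, cut at about 73% in these data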
SRC1 inh: human NCOA1 inhibition. AID 588354. Q15788. inhibition, % at 3.6 µM. hit rate 0.12% among 360,000. HEK293 GAL4-SRC1 luciferase reporter, luminescence;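 active = inhibition above the campaign mean plus 3 SD, with each screening campaign given its own cutoff, cut at about 60% in these data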
NCOA2 inhibitor: human SRC2 (NCOA2) inhibition | Q15596 | HEK293 GAL4-SRC2 luciferase reporter, luminescence | inhibition, % at 9 µM | hit rate 0.17% among 370,000;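 active = inhibition above the mean inhibition of all tested compounds plus 3 SD, set per campaign, cut at about 52% in these data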
GalR3 antag: blocks the human galanin receptor 3; O60755; HEK293 GalR3-CNG cAMP membrane potential fluorescence; galR3 body fused to GalR1 C-terminus; inhibition, % at 3 µM; hit rate 0.44% among 360,000;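 active = inhibition above the screen-wide average plus 3 SD, cut at about 13% in these data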;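 also: forskolin and galanin both at EC90 stimulate the cells; cAMP rise reported by CNG channel membrane potential dye signal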
Target sequence (O60755 1-299 limits assumed): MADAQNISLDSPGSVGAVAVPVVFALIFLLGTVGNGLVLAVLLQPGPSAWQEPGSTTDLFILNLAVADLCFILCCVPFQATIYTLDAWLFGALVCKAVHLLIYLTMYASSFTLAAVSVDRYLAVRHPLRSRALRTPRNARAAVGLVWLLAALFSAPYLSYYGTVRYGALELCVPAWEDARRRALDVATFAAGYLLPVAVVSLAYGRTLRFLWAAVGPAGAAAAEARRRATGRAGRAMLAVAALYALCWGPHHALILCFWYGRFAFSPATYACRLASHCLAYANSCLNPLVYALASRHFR
Gal4-VP16 ctr: counter-screen for COUP-TFII antagonists: inhibitors of VP16; shares compounds with NR2F2 inh; HEK293 Gal4-VP16 luciferase reporter, luminescence; inhibition, % at 8.5 µM; hit rate 25% among 2,500; in the data active = inhibition above about 13%
NR2F2 inh conf: confirmation of human COUP-TFII (NR2F2) inhibitors. shares compounds with NR2F2 inh. inhibition, % at 8.5 µM. HEK293 NGFI-A luciferase reporter, luminescence. hit rate 45% among 2,500;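 active = mean inhibition over three repeats above a set limit taken from the earlier primary screen, cut at about 38% in these data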
Large screens that a line does not name were inactive (follow-up assays come after a bar, where shown); ! = a repeat was not active.

CN(CCCS(=O)(=O)[O-])c1ccc(/C=C/c2ccc3ccccc3[n+]2C)cc1	none
CC1(C(=O)Nc2ccccc2)CCN1C(=O)C1(c2ccc(Cl)cc2)CC1 (stereo unspecified)	NR2F2 inh 76.0 | Gal4-VP16 ctr inactive | NR2F2 inh conf inactive
Cc1c(CCC(=O)O)c(=O)oc2cc3oc4c(c3cc12)CCCC4	NR2F2 inh 42.4, NCOA2 inhibitor 64.0 | Gal4-VP16 ctr 58.8 | NR2F2 inh conf 50.4
COc1ccccc1-c1nc(-c2ccccn2)no1	none
c1cc2c(cc1C1=NNC(=NC3CC3)SC1)OCCO2	NCOA3 inh 65.8, NR2F2 inh 46.5, NCOA2 inhibitor 60.7 | Gal4-VP16 ctr 52.4 | NR2F2 inh conf 75.8
S=c1[nH]nc(-c2cc(-c3ccccc3)n[nH]2)n1N=Cc1c[nH]c2ccccc12	none (no result: NCOA3 inh, LRH-1 inv ag, SRC1 inh, GalR3 antag)
COc1c(C(O)CC(C)C)ccc2c1C(=O)OCc1cc(C)cc(O)c1O2 (stereo unspecified)	NR2F2 inh 38 | Gal4-VP16 ctr inactive | NR2F2 inh conf inactive
COc1ccc(OCC(C)CN2CCC(C(O)(c3ccccc3)c3ccccc3)CC2)cc1 (stereo unspecified)	none (no result: NCOA3 inh, LRH-1 inv ag, SRC1 inh, GalR3 antag)
Nc1ncnc2c(C3OC(CO)C(O)C3O)c[nH]c12 (stereo unspecified)	NCOA3 inh 94, NR2F2 inh 82, LRH-1 inv ag 100, SRC1 inh 94, NCOA2 inhibitor 70 | Gal4-VP16 ctr 49 | NR2F2 inh conf 81
COC(=O)[C@]12C[C@H](CC(=O)N3CCCCC3)C(=O)N(CCC3=CCCCC3)C1=C[C@H](C1CCCC1)O[C@@H]2C	none (no result: NCOA3 inh, LRH-1 inv ag, SRC1 inh, GalR3 antag)
Cc1cccnc1CN1CCN(C(=O)c2cc(COc3ccc4ncccc4c3)on2)CC1	NR2F2 inh 63 | Gal4-VP16 ctr inactive | NR2F2 inh conf 38
CCN=c1scc(-c2ccc3c(c2)NC(=O)CO3)n1N=C1CCCC1	NR2F2 inh 47! | Gal4-VP16 ctr inactive | NR2F2 inh conf 53
COc1ccccc1NS(=O)(=O)c1ccc(C)c(NC(=O)c2ccc(S(=O)(=O)N3CCCCCC3)cc2)c1	NR2F2 inh 41.2 | Gal4-VP16 ctr inactive | NR2F2 inh conf inactive
CCc1ccc(/C=C/c2c[nH]c3ccccc23)[n+](CC)c1	NR2F2 inh 40.3 | Gal4-VP16 ctr inactive | NR2F2 inh conf 38.4
CC1CC(C)(C)Nc2ccc(OC(=O)c3ccco3)cc21 (stereo unspecified)	NR2F2 inh 45, NCOA2 inhibitor 58 | Gal4-VP16 ctr 18 | NR2F2 inh conf inactive
CCOC(=O)C1=C(C)NC2=C(C(=O)c3ccccc32)C1c1cccc2ccccc12 (stereo unspecified)	none
COc1cc(CN2CCC(CO)(Cc3cccc(C(F)(F)F)c3)CC2)ccc1F	none
COCC(C)n1c(C)cc(C(=O)COC(=O)c2cc(=O)[nH]c3ccccc23)c1C (stereo unspecified)	NR2F2 inh 62.3 | Gal4-VP16 ctr inactive | NR2F2 inh conf 58.0
COc1ccc(CN2CCC(CNC(=O)NC(C)C)CC2)cc1	none (no result: NCOA3 inh, LRH-1 inv ag, SRC1 inh, GalR3 antag)
CCOc1ccccc1C(=O)Nc1cc2c(cc1N1CCCC1)n(CC)c(=O)n2CC	NR2F2 inh 41 | Gal4-VP16 ctr inactive | NR2F2 inh conf inactive
CCCNC(=O)c1ccc(N2CCC3(CC2)CC(c2cccc(Br)c2)=NO3)c([N+](=O)[O-])c1	NR2F2 inh 54.0 | Gal4-VP16 ctr inactive | NR2F2 inh conf inactive
CC1Cc2cc(S(=O)(=O)N3CCN(c4ccc(Cl)cc4)CC3)ccc2N1C(=O)C1CC1 (stereo unspecified)	none
Cc1cc2c(c(=O)o1)[C@@]1(C(=O)N(C)c3c(Br)cccc31)C1=C(CCCC1=O)O2	none (no result: NCOA3 inh, LRH-1 inv ag, SRC1 inh)
O=C(c1cc(COc2ccc3ncccc3c2)on1)N1CCC[C@H]1CO	NR2F2 inh 38 | Gal4-VP16 ctr inactive | NR2F2 inh conf inactive
O=S(=O)(c1ccc(Cl)cc1)N1CCN(c2ncnc3sccc23)CC1	NR2F2 inh 46.6 | Gal4-VP16 ctr inactive | NR2F2 inh conf inactive
C=CCN1[C@H](CC(C)C)COc2cc(N3CCSCC3)ccc2S1(=O)=O	none (no result: NCOA3 inh, LRH-1 inv ag, SRC1 inh, GalR3 antag)
CCOC(=O)N1CCN(C(=O)c2cc(COc3ccc4ncccc4c3)on2)CC1	NR2F2 inh 58 | Gal4-VP16 ctr inactive | NR2F2 inh conf 46
c1ccc(-c2csc3ncnc(NCC4COc5ccccc5O4)c23)cc1 (stereo unspecified)	NR2F2 inh 65.2, GalR3 antag 88.4 | Gal4-VP16 ctr 15.9 | NR2F2 inh conf 82.5
COc1c(C(CC(C)C)OC(C)=O)ccc2c1C(=O)OCc1cc(C)cc(O)c1O2 (stereo unspecified)	NR2F2 inh 49 | Gal4-VP16 ctr inactive | NR2F2 inh conf inactive
CC(=O)Nc1cc2nn(-c3ccccc3)nc2cc1Cl	none
Cc1ccccc1CS(=O)(=O)Cc1ccc(C(=O)Nc2ccc(F)cc2)o1	NR2F2 inh 53 (no result: NCOA3 inh, LRH-1 inv ag, SRC1 inh, GalR3 antag) | Gal4-VP16 ctr inactive | NR2F2 inh conf inactive
COc1ccc(-c2cc3nc(C)n(N)c(=O)c3s2)cc1	NCOA3 inh 70, NR2F2 inh 66, NCOA2 inhibitor 71 | Gal4-VP16 ctr 60 | NR2F2 inh conf 77
COC(=O)C1CN(C2CCCC2)CCS(=O)(=O)N1Cc1cn(Cc2ccc(F)cc2)nn1 (stereo unspecified)	none (no result: NCOA3 inh, LRH-1 inv ag, SRC1 inh, GalR3 antag)
CCCCCOc1ccc(/C(C)=N/NC2=NCCN2)cc1	none
CCCN1CCS(=O)(=O)N(Cc2cn(Cc3ccc(F)cc3)nn2)C(C(=O)OC)C1 (stereo unspecified)	none (no result: NCOA3 inh, LRH-1 inv ag, SRC1 inh, GalR3 antag)
Cc1cc(C(=O)NCC2COc3ccccc3O2)c2ccccc2n1 (stereo unspecified)	NR2F2 inh 38.3 | Gal4-VP16 ctr inactive | NR2F2 inh conf inactive
O=C(NC(Nc1nc2ccc([N+](=O)[O-])cc2s1)(C(F)(F)F)C(F)(F)F)c1ccccc1Cl	NCOA3 inh 73.8, NR2F2 inh 74.6, LRH-1 inv ag 98.0, SRC1 inh 72.7 | Gal4-VP16 ctr 18.1 | NR2F2 inh conf 74.0
COc1ccc(CC2CCN(c3ncnc4sccc34)CC2)cc1	NR2F2 inh 68.2 (no result: NCOA3 inh, LRH-1 inv ag, SRC1 inh, NCOA2 inhibitor, GalR3 antag) | Gal4-VP16 ctr inactive | NR2F2 inh conf 58.9
COC(=O)[C@]12C[C@H](CC(=O)N3CCN(C(=O)c4ccco4)CC3)C(=O)N(CCc3ccc(OC)c(OC)c3)C1=C[C@H](C(C)(C)C)O[C@@H]2C	none (no result: NCOA3 inh, LRH-1 inv ag, SRC1 inh, GalR3 antag)
O=C(Nc1ccc(Oc2ccccc2)nc1)C1CCN(Cc2ccccc2)CC1	none
CSc1nc2nc3c(cc2c(=O)n1-c1ccccc1C)CCCC3	NR2F2 inh 41.5 | Gal4-VP16 ctr inactive | NR2F2 inh conf inactive
C[C@H]1[C@@H](OC(=O)NCCc2c[nH]c3ccccc23)CC[C@@]23CCCN2C(=O)CCC[C@@H]13	none (no result: NCOA3 inh, LRH-1 inv ag, SRC1 inh, NCOA2 inhibitor, GalR3 antag)
